# Several values for one entry are separate records, joined by “and”; a condition that tells them apart may be missing. Equal values may be shown once. Activity calls are given as the source filed them.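 Rule for the calls, unless noted: active = normalized viability below 100% at a tested concentration; inactive = the rest.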
# Experiments:
# [1] = hESC survival regulators, cell-based (AID 493140; call rule not given here;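 note: cells exposed to compounds for four days before counting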); conditions: human embryonic stem cell survival screen; stronger effect = higher value
# [2] = liver-stage malaria parasite growth inhibition, primary screen, cell-based, HepG2, luciferase luminescence, HepG2 viability (AID 624349; in the data active = parasite load remaining mostly below about 12%, no sharp cut-off; inactive = mostly above about 10%;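 note: 100% = mean of DMSO negative control wells on the same plate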); conditions: P. berghei liver stage in HepG2, luciferase luminescence, concentration not given here; parasite load remaining: stronger effect = lower value; viability: measured here: HepG2 viability without parasites
# [3] = system: Aerobactin synthetase IucA (Klebsiella pneumoniae); experiment: IucA aerobactin synthetase inhibitors, biochemical, Tocris library, absorbance (AID 1345561; call rule not given here;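 note: 100% = enzyme without compound and 0% = no enzyme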); conditions: purified IucA enzyme assay, absorbance (OD) read-out; stronger effect = lower value;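 tested at 8 µM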
# [4] = sensitizers of A549 cells to miR-34 induction, primary screen, imaging, A549 dox-inducible miR-34, nuclei and caspase counts (AID 1347080;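 active = compounds whose cell count with miR-34 switched on is under 0.7 times the count with it off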); conditions: A549 miR-34 inducible, Hoechst nuclei count, 48 h
# [5] = inhibitors of Cryptococcus chitosan production, flow cytometry, Cibacron Brilliant Red staining (AID 1347148; call rule not given here;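 note: compound exposure lasted three days at 37 degrees C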); conditions: Cryptococcus neoformans chitosan, stronger effect = lower value; at 10 µM unless noted
# [6] = survival rescue of mitochondrial mutant cells in low glucose, primary screen, MELAS cybrids, Rieske KO mouse fibroblasts, CellTiter-Glo (AID 1508586;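 active = mean z-score across replicates of 1.96 or higher in either the MELAS or the Rieske mutant cell line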;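 note: z relative to plate mean and SD of compound and empty wells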)
# [7] = ovarian cancer cell viability with rucaparib, profiling panel, oncology-focused library, rucaparib conditional (AID 1508598); conditions: patient-derived ovarian cancer cells, CellTiter-Glo viability, 144 h, stronger effect = lower value
# [8] = viability rescue of complex I mutant cybrids, primary screen, cell-based, galactose medium, ATP luminescence (AID 1645843;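 active = z-score of at least 1.8 in each of two replicates, scored against plate mean and spread of sample wells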;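 note: positive z means more ATP and so rescue of galactose-driven cybrid death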); conditions: complex I mutant cybrid cells, 72 h, stronger effect = higher value
# [9] = circadian clock period modulators, cell-based, LOPAC library, luminescence reporter (AID 2774; call rule not given here;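 note: values are relative to mean of DMSO wells on each plate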); conditions: circadian reporter cells, at 7 µM, actives lie on both sides
# [10] = system: Hepatitis C virus NS3 helicase; experiment: HCV NS3 helicase inhibitors, primary screen, biochemical, fluorescence polarization, LOPAC1280 library (AID 687035; in the data active = inhibition above about 37%); conditions: Purified HCV NS3 helicase, Cy5-dT15 ssDNA binding fluorescence polarization; stronger effect = higher value; concentration not given here
# [11] = Cy5 fluorescence quenching or enhancement artefacts, artefact control for HCV NS3 helicase inhibitor project, biochemical, LOPAC1280 (AID 687037; call rule not given here); conditions: Cy5-DNA-NS3h complex fluorescence interference counterscreen
# [12] = phospholipid biosynthesis inhibitors in animal cells, primary screen, cell-based, LOPAC library, screen 4 (AID 1347384; call rule not given here); conditions: phospholipid biosynthesis inhibition screen, at 10 µM
# [13] = stronger effect = lower value, cell number ratio, induced over uninduced
# [14] = measured here: relative caspase fold change +Dox/-Dox
# [15] = measured here: total cells with miR-34 induction, stronger effect = lower value
# [16] = measured here: total cells without miR-34 induction
# [17] = MELAS cybrid survival, CellTiter-Glo 48 h, stronger effect = higher value
# [18] = Rieske KO mouse fibroblast survival, CellTiter-Glo 72 h
smiles,measurement,setting,value
CN(C)CCCn1cc(C2=C(c3c[nH]c4ccccc34)C(=O)NC2=O)c2ccccc21,survival,[1],60.4 (inactive)
same,parasite load remaining,[2],40.8% (inactive)
same,viability,[2],101%
same,remaining activity,[3],99.8% (inactive)
same,fold change,[4]; [13],1.07 (inactive) and 1 (inactive) and 1.3 (inactive)
same,fold change,[4]; [14],0.742 and 0.718 and 1.02
same,cell count,[4]; [15],1180 and 5040 and 4700
same,cell count,[4]; [16],1100 and 5040 and 3620
same,fold fluorescence,[5],5.95 [at 121.2 µM] (inactive)
same,z-score,[6]; [17],-0.455 (inactive)
same,z-score,[6]; [18],-0.16
same,viability,"[7]; at 0.000305 µM, OCI-C5x cells, with rucaparib 10 µM, 100% = cells with rucaparib alone",111% (inactive)
same,viability,"[7]; at 0.000305 µM, OCI-C5x cells, without rucaparib",113% (inactive)
same,viability,"[7]; at 0.000305 µM, OCI-P5x cells, with rucaparib 20 µM, 100% = cells with rucaparib alone",94.2% (active)
same,viability,"[7]; at 0.000305 µM, OCI-P5x cells, without rucaparib",96.8% (active)
same,viability,"[7]; at 0.00122 µM, OCI-C5x cells, with rucaparib 10 µM, 100% = cells with rucaparib alone",124% (inactive)
same,viability,"[7]; at 0.00122 µM, OCI-C5x cells, without rucaparib",118% (inactive)
same,viability,"[7]; at 0.00122 µM, OCI-P5x cells, with rucaparib 20 µM, 100% = cells with rucaparib alone",102% (inactive)
same,viability,"[7]; at 0.00122 µM, OCI-P5x cells, without rucaparib",96% (active)
same,viability,"[7]; at 0.00488 µM, OCI-C5x cells, with rucaparib 10 µM, 100% = cells with rucaparib alone",118% (inactive)
same,viability,"[7]; at 0.00488 µM, OCI-C5x cells, without rucaparib",118% (inactive)
same,viability,"[7]; at 0.00488 µM, OCI-P5x cells, with rucaparib 20 µM, 100% = cells with rucaparib alone",104% (inactive)
same,viability,"[7]; at 0.00488 µM, OCI-P5x cells, without rucaparib",101% (inactive)
same,viability,"[7]; at 0.0195 µM, OCI-C5x cells, with rucaparib 10 µM, 100% = cells with rucaparib alone",118% (inactive)
same,viability,"[7]; at 0.0195 µM, OCI-C5x cells, without rucaparib",108% (inactive)
same,viability,"[7]; at 0.0195 µM, OCI-P5x cells, with rucaparib 20 µM, 100% = cells with rucaparib alone",103% (inactive)
same,viability,"[7]; at 0.0195 µM, OCI-P5x cells, without rucaparib",105% (inactive)
same,viability,"[7]; at 0.0781 µM, OCI-C5x cells, with rucaparib 10 µM, 100% = cells with rucaparib alone",113% (inactive)
same,viability,"[7]; at 0.0781 µM, OCI-C5x cells, without rucaparib",120% (inactive)
same,viability,"[7]; at 0.0781 µM, OCI-P5x cells, with rucaparib 20 µM, 100% = cells with rucaparib alone",101% (inactive)
same,viability,"[7]; at 0.0781 µM, OCI-P5x cells, without rucaparib",105% (inactive)
same,viability,"[7]; at 0.313 µM, OCI-C5x cells, with rucaparib 10 µM, 100% = cells with rucaparib alone",120% (inactive)
same,viability,"[7]; at 0.313 µM, OCI-C5x cells, without rucaparib",134% (inactive)
same,viability,"[7]; at 0.313 µM, OCI-P5x cells, with rucaparib 20 µM, 100% = cells with rucaparib alone",108% (inactive)
same,viability,"[7]; at 0.313 µM, OCI-P5x cells, without rucaparib",109% (inactive)
same,viability,"[7]; at 1.25 µM, OCI-C5x cells, with rucaparib 10 µM, 100% = cells with rucaparib alone",122% (inactive)
same,viability,"[7]; at 1.25 µM, OCI-C5x cells, without rucaparib",130% (inactive)
same,viability,"[7]; at 1.25 µM, OCI-P5x cells, with rucaparib 20 µM, 100% = cells with rucaparib alone",116% (inactive)
same,viability,"[7]; at 1.25 µM, OCI-P5x cells, without rucaparib",109% (inactive)
same,viability,"[7]; at 5 µM, OCI-C5x cells, with rucaparib 10 µM, 100% = cells with rucaparib alone",109% (inactive)
same,viability,"[7]; at 5 µM, OCI-C5x cells, without rucaparib",146% (inactive)
same,viability,"[7]; at 5 µM, OCI-P5x cells, with rucaparib 20 µM, 100% = cells with rucaparib alone",101% (inactive)
same,viability,"[7]; at 5 µM, OCI-P5x cells, without rucaparib",105% (inactive)
same,z-score,[8],-0.475 (inactive)
O=C1CCc2c(ccc3ccccc23)O1,remaining activity,[3],100% (inactive)
same,fold change,[4]; [13],0.939 (inactive) and 0.91 (inactive)
same,fold change,[4]; [14],0.854 and 0.797
same,cell count,[4]; [15],5380 and 8760
same,cell count,[4]; [16],5730 and 9620
same,fold fluorescence,[5],3.79 [at 252.2 µM] (inactive)
same,z-score,[8],-0.32 (inactive)
CC(C)NC[C@H](O)COc1ccc(CC(N)=O)cc1,period change,[9],-0.06 h (inactive)
same,parasite load remaining,[2],111% (inactive)
same,viability,[2],102%
same,inhibition,[10],-2% (inactive)
same,fluorescence ratio (interference),[11],1 (inactive)
same,remaining activity,[3],87% (inactive)
same,fold change,[4]; [13],1.04 (inactive) and 0.889 (inactive) and 0.97 (inactive)
same,fold change,[4]; [14],1.51 and 1.14 and 0.697
same,cell count,[4]; [15],7050 and 9340 and 9400
same,cell count,[4]; [16],6770 and 10500 and 9690
same,outcome,[12],inactive
same,z-score,[6]; [17],-0.419 (inactive)
same,z-score,[6]; [18],-1.01
same,z-score,[8],0.305 (inactive) and -0.32 (inactive)
COc1ccccc1N1CCN(CCCCN2C(=O)c3ccccc3C2=O)CC1,period change,[9],0.18 h (inactive)
same,inhibition,[10],-3% (inactive)
same,fluorescence ratio (interference),[11],1 (inactive)
same,remaining activity,[3],97.1% (inactive)
same,fold change,[4]; [13],1.11 (inactive) and 0.969 (inactive)
same,fold change,[4]; [14],1.56 and 0.971
same,cell count,[4]; [15],9310 and 9300
same,cell count,[4]; [16],8410 and 9600
same,outcome,[12],inactive
same,z-score,[8],-0.155 (inactive) and -0.92 (inactive)

# — PubChem BioAssay
